# Screening data (PubChem)
# Shown are actives, neighbours in structure and some others; about 2.1% of the full set was active somewhere.
# EP2 mod – modulators of human EP2 prostaglandin E2 receptor | EP2-expressing cells, cAMP HTRF FRET, PGE2 co-stimulation | actives 0.83% (n = 260,000) | AID 940 | P43116 | induction, % at 25 µM;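 active = compounds whose cAMP rise, as percent of the full-agonist control response, exceeds 60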;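 note: rat C6 glioma line stably carrying human EP2 under a CMV promoter; the protocol text gives 20 µM as final concentration; 100% = response of wells given 1 µM PGE2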
# Target sequence (P43116 whole entry, looked up): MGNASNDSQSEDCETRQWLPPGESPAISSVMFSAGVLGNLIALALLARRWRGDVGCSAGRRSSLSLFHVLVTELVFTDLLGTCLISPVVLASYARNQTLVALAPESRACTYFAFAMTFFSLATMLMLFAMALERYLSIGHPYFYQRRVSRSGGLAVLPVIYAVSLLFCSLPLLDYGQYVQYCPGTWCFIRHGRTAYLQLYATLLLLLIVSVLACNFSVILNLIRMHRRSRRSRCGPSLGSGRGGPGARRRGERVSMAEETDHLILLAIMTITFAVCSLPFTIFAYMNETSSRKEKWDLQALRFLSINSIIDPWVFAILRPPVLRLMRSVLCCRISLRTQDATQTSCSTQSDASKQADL
# EP2 antag – blocks the human prostaglandin E2 receptor EP2. C6 glioma cells expressing human EP2, cAMP TR-FRET; cells stimulated with saturating PGE2. inhibition, % at 25 µM. actives 0.52% (n = 260,000). AID 1422;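 active = percent inhibition above 40 after rounding to a whole number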;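 note: rat C6 glioma host cells with rolipram phosphodiesterase inhibitor present; the protocol text gives 20 µM as final concentration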
# CHT block – human CHT choline transport inhibition. Q9GZV3. CHT-expressing cells, membrane potential dye, choline response; hits give low values. B-score at 10 µM. actives 0.86% (n = 310,000);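 active = B-score over 3 SD under the library average, and starting fluorescence ratio not unusually high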;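 note: choline stimulus applied at its EC90 after an EC20 pre-addition; B-score computed on integrated fluorescence ratio after choline addition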
# CHT allo act – human CHT allosteric activation | CHT-expressing cells, membrane potential dye, choline EC20; hits give high values; LV-AA mutant CHT in HEK293 cells | B-score at 10 µM | actives 0.49% (n = 310,000) | AID 488977;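 active = initial fluorescence not abnormally high and integrated response B-score, plate-corrected, over 3 SD above library mean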
# CHT block conf – confirmation of human choline transporter CHT inhibitors. CHT-expressing cells, choline membrane potential dye; LV-to-AA substituted CHT, HEK293 cells. AID 493221. CHT activity remaining % of control (hits give low values), % at 10 µM. actives 70% (n = 2,400). shares compounds with CHT block;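 active = choline transporter activity left, mean of duplicates at 10 µM, below buffer-only control mean minus 3 SD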;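 note: depolarization triggered by choline at its EC90 following an EC20 pre-addition; 0% = hemicholinium-3 full block and 100% = buffer-only control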
# HEK293 MPD ctr – CHT inhibitor counter-screen hit in parental HEK293 cells; shares compounds with CHT block; membrane potential dye, choline response; active = decrease or increase beyond buffer ±3SD; membrane potential ratio readout (active if shifted either direction beyond buffer ±3SD; no single direction) at 10 µM; actives 4% (n = 2,400); AID 493222;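 note: parental cells lack the transporter so any hit is non-specific; ratio is peak minus trough fluorescence over baseline after EC90 choline challenge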
# * marks the source's active call; other numbers are inactive results; i = inactive; nt = no result given.
SMILES,EP2 mod,EP2 antag,CHT block,CHT allo act,CHT block conf,HEK293 MPD ctr
COc1ccc(N2C(=O)CC(N(Cc3ccco3)C(=O)CCC(=O)O)C2=O)cc1 (stereo unspecified),25,12,-6.4*,i,i,i
COc1ccc(OCc2cccc(C(=O)NN)c2)cc1,-26,6,i,i,nt,nt
Cc1sc2nc(C(C)C)n3c(SCC(=O)Nc4nc5c(s4)CCCC5)nnc3c2c1C,-9,4,nt,nt,nt,nt
CC(=O)Nc1ccc(N2CCCC(C)C2)c([N+](=O)[O-])c1 (stereo unspecified),-14,8,i,i,nt,nt
CCN1CCN(CCCNC(=O)c2ccc3c(c2)NC(=O)c2ccccc2S3)CC1,-9,4,i,i,nt,nt
O=S(=O)(Nc1nc2ccccc2nc1Cl)c1cccc(C(F)(F)F)c1,nt,nt,-5.2*,i,i,i
Cc1ccc(C(=O)CSc2n[nH]c(-c3ccco3)n2)cc1C,-7,4,-5.1*,i,50%*,i
Cc1ccc(C(=O)Nc2ccc(Cc3ccncc3)cc2)cc1[N+](=O)[O-],-34,nt,-5.6*,i,i,i
COC(=O)C1=C(C)N(C)C(=O)NC1c1ccccc1 (stereo unspecified),7,6,i,i,nt,nt
O=C(Nc1ccc(F)cc1F)c1ccc2nc(N3CCOCC3)sc2c1,nt,nt,-11*,i,i,i
COc1ccccc1NS(=O)(=O)c1cc(C(=O)NCC(c2ccco2)N2CCCCC2)ccc1C (stereo unspecified),nt,nt,-12*,i,11%*,i
CC(C)(C)NC(=O)C(=O)NNC(=O)c1ccco1,9,6,i,i,nt,nt
Cc1cc(=O)[nH]c(SCC(=O)c2ccc(C)c(C)c2)n1,2,9,-7.3*,i,64%*,i
CN(C)CCCn1c(=O)n(CCc2ccccc2)c(=O)c2c3c(sc21)CCCCC3,19,7,-7.8*,i,31%*,i
c1cc2c(cc1Cn1cnnn1)OCO2,15,22,i,i,nt,nt
Cc1cc(NCCCn2ccnc2)n2ncc(-c3ccccc3)c2n1,-60,10,i,i,nt,nt
COc1ccc(-n2sc3c(c2=S)-c2cc(OC)ccc2NC3(C)C)cc1,16,12,i,i,nt,nt
O=C(O)CC1=C(Nc2ccccc2)C(=O)N(c2ccccc2)C1c1ccc(F)cc1 (stereo unspecified),15,9,-6.4*,i,32%*,i
Nc1ccc(-c2nc3cc([N+](=O)[O-])ccc3o2)cc1,-31,7,i,i,nt,nt
CN(C)c1ccc(NC(=S)NCC2CCCO2)cc1 (stereo unspecified),1,5,i,i,nt,nt
COc1cc2c(cc1OC)C(CCN)=NCC2,17,4,nt,nt,nt,nt
O=C(Nc1cccnc1)c1ccc(COc2ccccc2Br)o1,-30,4,-5.7*,i,55%*,i
COC(=O)c1ccc(S(=O)(=O)N(CCO)Cc2cc3c(C)cc(C)cc3[nH]c2=O)cc1,-7,5,nt,nt,nt,nt
CCOC(=O)c1cccc(NC(=O)CCS(=O)(=O)c2cccc3nsnc23)c1,-22,nt,-8.3*,i,36%*,i
c1ccc(-c2cc3c(NCc4ccco4)ncnc3s2)cc1,-68,23,nt,nt,nt,nt
SMILES,EP2 mod,EP2 antag,CHT block,CHT allo act,CHT block conf,HEK293 MPD ctr
N#C/C(=C\c1ccncc1)c1nc2ccccc2o1,-39,10,i,i,nt,nt
O=C(O)c1ccc(-c2nc(-c3ccccc3Cl)cs2)cc1,16,9,-5.4*,i,40%*,i
COc1ccc(C)cc1NC(=O)CN1CCN(c2ccccc2F)CC1,-3,8,-5*,i,i,i
CC(C)(C)C(=O)NC1CC2CCCC(C1)N2C(=S)Nc1ccc(F)cc1 (stereo unspecified),-66,16,nt,nt,nt,nt
O=c1cc(CSc2ccccc2)nc(-c2ccncc2)[nH]1,8,5,-6.5*,i,i,i
Cc1cccc(CCNC(=O)C2CCCN(c3ncnc4c3nc3n4CCCCC3)C2)c1 (stereo unspecified),nt,nt,-7.6*,i,19%*,i
CSc1ccc(C(=O)C2CCCN(C(=O)c3ccsc3)C2)cc1 (stereo unspecified),-68,3,-5.2*,i,69%*,i
COc1ccc(-n2nnnc2SCC(=O)c2ccc(NC(C)=O)cc2)cc1,-105,22,nt,nt,nt,nt
COc1ccc(-c2ccc(-c3noc(-c4ccccc4OC)n3)c(OC)n2)cc1,30,8,-5*,i,i,i
Cc1ccc(SCC2(O)CCN(C(=O)c3ccc(Cl)cc3)CC2)cc1,-39,16,-5.8*,i,65%*,i
CCC(=O)Nc1ccc(NC(=O)CSc2nnc(C)c(=O)[nH]2)cc1C,14,9,nt,nt,nt,nt
COc1ccc(S(=O)(=O)N(C)C2CCN(C)CC2)cc1,-5,10,i,i,nt,nt
Cc1ccc2c(c1)cc(C)c1nn(Cc3ccncc3)c(=O)n12,-23,nt,nt,nt,nt,nt
O=c1[nH]ncc(N2CCCC2)c1Cl,9,7,-10*,i,42%*,i
CCn1c(SCC(=O)Nc2cccc3ccccc23)nnc1-c1ccoc1C,-17,11,nt,nt,nt,nt
N#Cc1c(N)nc(SCc2ccccn2)c(C#N)c1-c1cccs1,-7,9,-7.3*,i,49%*,i
Cc1nn(C)cc1-c1nc(C(N)=O)c2[nH]c(=O)n(-c3ccccc3)c2n1,-3,nt,nt,nt,nt,nt
CCN(CC)CCCN1C(=O)C(O)=C(C(=O)c2cccs2)C1c1ccccc1F (stereo unspecified),-14,11,nt,nt,nt,nt
CCc1ccc(OC(C)C(=O)Nc2ccc(S(=O)(=O)Nc3nccs3)cc2)cc1 (stereo unspecified),nt,nt,-5*,i,59%*,i
O=C(CCn1c(=O)c2ccccc2n(Cc2ccccc2)c1=O)NC1CCN(Cc2ccccc2)CC1,11,7,i,i,nt,nt
O=C(Nc1cc([N+](=O)[O-])ccc1O)c1cccc([N+](=O)[O-])c1,nt,nt,-5.4*,i,10%*,i
COc1cccc(C(=O)C(C#N)=C(SC)SC)c1,-33,10,-5.8*,i,36%*,i
COc1ccc(C(=O)C[n+]2cccc(C)c2)cc1,-16,9,-8.5*,i,6.4%*,i
CCc1cc(C(=O)COc2ccccc2F)c(O)cc1O,19,8,-5.8*,i,i,i
CCCCn1c(CN2CCN(c3cccc(Cl)c3)CC2)nc2c1c(=O)n(C)c(=O)n2C,24,7,-13*,i,29%*,i
